Assay outcomes as filed in PubChem BioAssay.
Only some compounds are listed: those with a hit (about 10% of all), similar ones and a draw of the others.
G9a block = qHTS Assay for Inhibitors of Histone Lysine Methyltransferase G9a; actives 8.8% (n = 350,000); Potency, µM (doses to about 102 µM), inactives show at the highest dose activity, negative = inhibition, hits mostly inhibitors; G9a H3K9 monomethylation, AlphaScreen, 2 h; note: % is set by controls: 0 for no effect and ±100 for the full control effect; nearly all actives have a fitted effect of over 75% in size
Target sequence (Q96KQ7 913-1193 limits assumed): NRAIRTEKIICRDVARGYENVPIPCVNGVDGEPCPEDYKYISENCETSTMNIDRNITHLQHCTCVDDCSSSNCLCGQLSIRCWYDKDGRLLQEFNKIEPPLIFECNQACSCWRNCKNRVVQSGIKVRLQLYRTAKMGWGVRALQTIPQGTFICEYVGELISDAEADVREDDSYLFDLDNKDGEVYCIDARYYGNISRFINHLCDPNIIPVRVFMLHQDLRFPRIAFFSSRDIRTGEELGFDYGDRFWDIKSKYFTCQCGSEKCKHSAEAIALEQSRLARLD
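G9a (20 nM) was preincubated 15 min with compound, then reacted 2 h at room temperature with 500 nM biotin-H3K9 peptide and 20 µM SAM. Monomethyl-H3K9 detected by AlphaScreen using anti-H3K9me1 antibody.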
BAZ2B block = qHTS Assay for Inhibitors of BAZ2B; actives 4.4% (n = 360,000); AlphaScreen BAZ2B-H3K14Ac peptide displacement; Potency, µM (titrated, usually from 114 µM), for inactives: at the top dose activity change, negative = inhibition, actives largely listed as inhibitors; Bromodomain adjacent to zinc finger domain protein 2B (Homo sapiens), Q9UIF8; note: % is set by controls: 0 for no effect and ±100 for the full control effect; nearly all actives have a fitted effect of over 60% in size
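Protein-peptide AlphaScreen: BAZ2B 50 nM, b-H3K14Ac 50 nM, 1x PBS pH 7.4 + 0.01% Tween-20. Preincubation 30 min RT; cpd 30 min RT (top 110 uM); beads 20 min RT, light-protected.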
GLS inh = qHTS for Inhibitors of Glutaminase (GLS). GLS enzymatic activity, qHTS titration. Potency, µM (highest dose often 45.5 µM), without a hit: top-dose activity change, negative = inhibition, most hits filed as inhibitors. actives 0.21% (n = 410,000); note: % is set by controls: 0 for no effect and ±100 for the full control effect
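Human kidney-isoform GLS in 45 mM KH2PO4 pH 8.2, 0.02% Tween-20, with compound, started with 1mM L-Glutamine (added stock). Glutamate oxidase/HRP/Amplex red coupled fluorescence read at start and after 30 min at RT.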
JMJD2A Tudor inh = qHTS Assay for Inhibitors of JMJD2A-Tudor Domain. AID 504339, 2011. AlphaScreen JMJD2A-Tudor / H3K4me3 peptide binding. Potency, µM (series often up to 114 µM), for the others: top-dose activity change, negative = inhibition, hits mostly inhibitors. actives 4.4% (n = 390,000). Lysine-specific demethylase 4A (Homo sapiens), O75164; note: % is set by controls: 0 for no effect and ±100 for the full control effect; nearly all actives have a fitted effect of over 50% in size
HP1b binding inh = HTS for Inhibitors of HP1-beta Chromodomain Interactions with Methylated Histone Tails; AID 540317, 2011; actives 0.56% (n = 390,000); AlphaScreen HP1-beta / biotin-H3K9me3 peptide binding; Potency, µM (top dose mostly 114 µM), for the others: top-dose activity change, negative = inhibition, hits mostly inhibitors; Chromobox protein homolog 1 (Homo sapiens), P83916; note: nearly all actives have a fitted effect of over 70% in size
Target sequence (P83916 whole entry, looked up): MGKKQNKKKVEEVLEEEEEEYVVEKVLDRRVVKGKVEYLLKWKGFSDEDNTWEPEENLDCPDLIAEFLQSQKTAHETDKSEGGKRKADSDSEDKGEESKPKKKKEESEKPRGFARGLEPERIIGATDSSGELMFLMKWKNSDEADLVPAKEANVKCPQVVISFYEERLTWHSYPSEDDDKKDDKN
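Compound inhibition of the preformed complex between 50 nM HP1-beta and 50 nM biotinylated H3K9me3 peptide was read by AlphaScreen. Buffer was PBS pH 7.4 with 0.01% Tween-20. Incubations ran 30 min at room temperature, with 10 ug/mL donor/acceptor beads.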
Numbers without * were called inactive; ? = inconclusive; . = no result given; ! = repeats disagree; [ ] = remark or other dose. Calls come from the whole dose curve; as a rule, active = well fitted curve in the direction sought with a large enough effect; inconclusive = small, poorly fitted or top-dose-only effect, or another doubt; inactive = no such curve, though single readings can be large; an effect the other way counts as inactive or inconclusive. Potency is the fitted concentration of half-maximal effect.

SMILES	G9a block	BAZ2B block	GLS inh	JMJD2A Tudor inh	HP1b binding inh
Fc1ccc(-n2c(-c3ccc4ccccc4n3)n[nH]c2=S)cc1	0%	-9%	-8%	-32%	21%
CNC(=S)NCc1ccc2[nH]c(C)cc2c1	-26%	.	1%	?	-6%
O=C(CCN1CCN(c2ccccc2)CC1)c1ccc(Cl)cc1	28µM*	-27%	16%	-22%	33%
COc1ccc(-n2c(Cn3nc(C(F)(F)F)cc3C)n[nH]c2=S)cc1	7.9µM*	0%	-5%	?	27%
CCc1c(C)c(C#N)c2[nH]c3ccccc3n2c1=S	.	35µM*	?	5.6µM*	20µM*
CC1(C)Cc2c(c(N3CCOCC3)nc3sc(C(=O)Nc4ccccc4)c(N)c23)CO1	28µM*	-16%	3%	-14%	46%
Cc1cc(C)n(-c2nc(SCCN(C)C)c3c4c(sc3n2)CCCC4)n1	.	?	-2%	56µM*	2%
CCCCNC(=O)CSc1ccc(S(=O)(=O)N2CCOCC2)cn1	-46%[59 µM]	-5%	-6%	-17%	23%
COc1ccc(C(=O)NC2CCSc3ccccc32)cc1 (stereo not given)	20%	-20%	10%	-7%	17%
FC(F)(F)c1nc2nc(Cl)c(Cl)nc2n1CCCN1CCOCC1	.	.	-3%	.	.
CSc1ccc(CN2CCC2(C)C(=O)Nc2cccc(NS(C)(=O)=O)c2)cc1 (stereo not given)	.	.	-7%	.	.
Cc1cc(C)n(CC(O)Cn2c3ccc(Br)cc3c3cc(Br)ccc32)c(=O)n1 (stereo not given)	79µM*	-2%	-2%	-35%	?
CCOc1ccccc1Nc1nc(-c2cccnc2)cs1	-15%[59 µM]	?	?	?	-24%
Cc1c(O)c(=O)c2ccccc2n1C	45µM*	-9%	26%	22µM*	30%
O=C(NCCSCc1ccccc1Cl)C1CCN(S(=O)(=O)Cc2ccccc2)CC1	?	-5%	9%	-35%	36%
CCCCc1c(Cc2cccc(F)c2)ncn1CCc1ccccc1OC	.	.	3%	.	.
Cc1c(O)ccoc1=O	-122%[59 µM]	-21%	20%	28µM*	32%
Cc1ccc(CCNC(=O)c2cc3n(n2)CCCN(Cc2ccc(C)cc2)C3=O)cc1	1%[59 µM]	-3%	-15%	-25%	10%
CN(C)C(=O)CSc1nnc(-c2ccc(S(=O)(=O)N3CCCC3)cc2)n1C	13%	-17%	5%	-12%	12%
CC(=O)NC(CCS(C)(=O)=O)C(=O)Nc1cccc(C(C)=O)c1 (stereo not given)	25µM*	8%	4%	4%	23%
CCS(=O)(=O)N1CCN(S(=O)(=O)c2ccc(Cl)s2)CC1	16µM*	50µM*	-3%	-1%	38%
Cc1c(Nc2cc(N3CCOCC3)c3nonc3c2[N+](=O)[O-])c(=O)n(-c2ccccc2)n1C	?	-19%	.	.	.
CCOC(=O)Cc1nnc(NC(=O)c2ccccc2OCC)s1	-43%[59 µM]	5%	1%	-1%	43%
O=C(Cn1sc2ccccc2c1=O)NC12CC3CC(CC(C3)C1)C2	?	11µM*	?	2.8µM*	?
O=[N+]([O-])c1ccccc1/C=N\N1CCN(c2ccccc2)CC1	10µM*	18µM*	0%	40µM*	?
Cc1ccc(CNC(=O)CNC(=S)N(Cc2ccccc2)Cc2cccnc2)cc1	-47%	-12%	-1%	-26%	22%
Cc1cc(Br)cc(C=Nc2ccc(N3CCOCC3)cc2)c1O	.	.	35%	-11%	32%
